# In PubChem BioAssay (NCI):
# This is part of a sample that, as a whole, favours compounds with a hit. Of some 83,000 tested, about 20% had one in any assay.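 The test compound was applied at a single concentration to cells in 96-well plates for 48 hours, and percent growth was recorded.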 Unmarked numbers belong to inactive results. Active and inactive are the calls of the source. How the source made its calls: active means growth percent below 10; inactive means the rest.
# Experiments:
# Test in all cases: NCI-60 one-dose screen, 48 h (100 = growth as untreated, 0 = no growth, -100 = all killed)
# Details in all cases: 10 µM unless noted
# SR leukemia = tested on: SR leukemia
# OVCAR-8 ovarian = tested on: OVCAR-8 ovarian
# OVCAR-5 ovarian = tested on: OVCAR-5 ovarian
# OVCAR-4 ovarian = tested on: OVCAR-4 ovarian
# SK-OV-3 ovarian = tested on: SK-OV-3 ovarian
# IGROV1 ovarian = tested on: IGROV1 ovarian
# OVCAR-3 ovarian = tested on: OVCAR-3 ovarian
# HS 578T breast = tested on: HS 578T breast
# NCI/ADR-RES ovarian = tested on: NCI/ADR-RES ovarian
# RPMI-8226 leukemia = tested on: RPMI-8226 leukemia
Compound,growth (SR leukemia),growth (OVCAR-8 ovarian),growth (OVCAR-5 ovarian),growth (OVCAR-4 ovarian),growth (SK-OV-3 ovarian),growth (IGROV1 ovarian),growth (OVCAR-3 ovarian),growth (HS 578T breast),growth (NCI/ADR-RES ovarian),growth (RPMI-8226 leukemia)
COc1cccc2cc(-c3cc4ccccc4[nH]3)/c(=N\NC(=O)c3ccc(Cl)cc3)oc12,25.7%,20.7%,49.2%,9.76% (active),39.5%,26.3%,14.7%,77%,13.3%,–
Cc1ccc(-c2nnc(SCc3ccc(O)c4ncccc34)n2-c2ccccc2)cc1,12.1%,–,37.5%,13.8%,5.69% (active),8.07% (active),16.2%,-3.23% (active),2.09% (active),7.99% (active)
COc1cc(OC)c(S(N)(=O)=O)cc1C(C)=O,–,104%,107%,102%,109%,–,–,112%,111%,103%
COc1cc(OC)cc(C(=O)Nc2sc3c(c2C(N)=O)CCC(=O)C3)c1,–,42.1%,48.3%,9.16% (active),106%,48.8%,14.8%,23.7%,53.9%,1.86% (active)
Oc1cccc2ccc(-c3nnc(SCc4ccc(O)c5ncccc45)o3)nc12,26.1%,–,40.9%,20.5%,12.3%,13.4%,2.66% (active),8.45% (active),17.3%,2.55% (active)
O=C1CC(=O)N2CSCN(C(c3ccccc3)c3nc4ncncc4[nH]3)C2=N1 (configuration not stated),118%,–,111%,107%,113%,99.3%,107%,107%,99.3%,107%
c1ccc(C(c2nc3ncncc3[nH]2)N2CSc3nc4ccccc4n3C2)cc1 (configuration not stated),111%,–,–,99.7%,102%,99.9%,105%,108%,104%,104%
CC1=NC2=NC(=O)/C(=C3/N=C(C)C=C(c4ccccc4)N3N)NN2C(c2ccccc2)=C1,116%,–,101%,96.7%,98.8%,70.1%,108%,116%,–,111%
Clc1ccc(N/N=c2/oc3ccccc3cc2-c2cc3ccccc3[nH]2)cc1,90.8%,62.3%,83.4%,69.5%,89.6%,57.2%,47.7%,103%,78.5%,–
CC(C)(C)c1ccc(CC(=O)Nc2sc3c(c2C(N)=O)CCC(=O)C3)cc1,–,11.1%,7% (active),-32.2% (active),9.81% (active),8.85% (active),-36% (active),33.6%,3.51% (active),-20.7% (active)
COc1cccc(C(=O)Nc2cccc(C#Cc3cccc4[nH]nc(N)c34)c2)c1,–,50.4%,69.2%,67.8%,86.7%,59.9%,–,66.4%,45.5%,39.2%
COc1cc(Cn2cc3c(c2)-c2onc(CN4CCOCC4)c2CC3)cc(OC)c1OC,114%,–,95%,74%,106%,99.8%,113%,110%,100%,91%
COc1cc2nc(Cl)nc(Nc3cccc(C4=Nc5c(N)nc(N)nc5NC(c5ccc(Br)cc5)C4)c3)c2cc1OC (configuration not stated),–,54.6%,113%,103%,125%,94.1%,72.6%,79.8%,86.6%,-2.07% (active)
COc1cc2nc(Cl)nc(Nc3cccc(C4=Nc5c(N)nc(N)nc5NC(c5ccc(F)cc5)C4)c3)c2cc1OC (configuration not stated),–,51.6%,107%,96.6%,117%,80.8%,61%,86.1%,80%,-3.6% (active)
C=CCn1c(-c2nc3ccc(C(=C(C#N)C#N)c4ccccc4)cc3[nH]2)cc2cc(Br)ccc21,50.5%,–,77.5%,54.5%,63.9%,65.1%,51.2%,64.4%,54.2%,35.7%
N#Cc1ccccc1Cn1c2nc(=N)c3ccccc3c-2nc2ccccc21,–,66.4%,78.6%,29.8%,79.2%,49.6%,-5.06% (active),97.8%,71.1%,77.2%
COc1ccc(Cn2cc3c(c2-c2cc(OC)c(OC)c(OC)c2)CCc2c(CN4CCOCC4)noc2-3)cc1,23.8%,–,32.1%,52.8%,54.2%,28.3%,2.5% (active),15.3%,8.51% (active),28.3%
Clc1nc2ccccc2nc1-c1nnc(C2CCCCC2)o1,–,101%,107%,98%,102%,101%,–,92.8%,107%,95.4%
COc1cc(-c2nnc(SCc3ccc(O)c4ncccc34)n2-c2ccccc2)cc(OC)c1OC,15.5%,–,33.2%,6.79% (active),1.71% (active),8.92% (active),6.44% (active),20.3%,0.665% (active),3.25% (active)
CC1=NC2=NN3C(=NN2C(c2ccccc2)=C1)N=NC(c1ccc(Br)cc1)=C3c1ccc(Br)cc1,102%,–,104%,108%,116%,99.3%,114%,105%,119%,111%
O=c1c2ccccc2nc(COc2ccccc2)n1NS(=O)(=O)c1ccc(Cl)cc1,57.6%,92%,–,95.2%,–,61.7%,103%,75%,73%,95.6%
C[C@H](CCC(=O)NCc1ccc(C(=O)Nc2ccccc2N)cc1)[C@H]1CC[C@H]2[C@@H]3[C@@H](O)C[C@@H]4C[C@H](O)CC[C@]4(C)[C@H]3CC[C@]12C,63.4%,–,67.8%,65.3%,73.7%,51%,64.3%,69.6%,99.4%,5.86% (active)
O=C(Nc1cccc(Cl)c1)Nc1nc2ccc([N+](=O)[O-])cc2o1,50.8%,6.36% (active),47.7%,-3.53% (active),12.9%,20.8%,-13.9% (active),36.4%,10.4%,–
O=C(Nc1nc2ccc([N+](=O)[O-])cc2s1)Nc1ccccc1Cl,18.1%,12.8%,81.8%,14%,22.8%,39.1%,16.8%,46.9%,47.1%,–
c1ccc(C(c2nc3ncncc3[nH]2)N2CSc3nc4ncncc4n3C2)cc1 (configuration not stated),84.9%,–,62.4%,27.1%,23.1%,77.6%,38.6%,77.2%,44.4%,29.4%
CCN1CCN(C(=O)[C@]23CCC(C)(C)C[C@H]2C2=CC[C@@H]4[C@@]5(C)Cc6c([nH]c7ccccc67)C(C)(C)[C@@H]5CC[C@@]4(C)[C@]2(C)CC3)CC1,–,91.8%,80.1%,99.7%,106%,88.7%,–,87.1%,87%,84.9%
C=CCn1c(SCC(=O)Nc2ccc(C(=O)/C=C/c3cccc([N+](=O)[O-])c3)cc2)nnc1-c1c[nH]c2ccccc12,–,90.4%,96.8%,74.9%,106%,82.7%,99.8%,102%,101%,11.9%
COc1cc(Cn2cc3c(c2)-c2onc(CN4CCCC4)c2CC3)cc(OC)c1OC,97.9%,–,99%,72.7%,108%,101%,100%,97.7%,94.9%,88%
Oc1ccc(CSc2nnc(-c3ccc(Cl)cc3)n2-c2ccccc2)c2cccnc12,31%,–,57.7%,38%,32.6%,–,25.3%,25.8%,4.53% (active),16.4%
